Experimental findings from PubChem BioAssay (EPA / NIEHS) are described below.

A word on the AC50: it is the concentration at which the activity in the assay is half-maximal.

Active and inactive are the calls of the source. Rule for the calls: active = hit-call score of the fitted dose curve at least 0.9, where 1 is the maximum; inactive = score below 0.9.

The nature of this test: CCTE_Shafer_MEA_acute_interburst_interval_mean: CCTE's Neural Acute Assay for Mean Interburst Interval, Shafer Lab (AID 2284016).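 Note: percent change of mean interburst interval versus each well's own pre-dose baseline.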 As to the method:
CCTE_Shafer_MEA_acute assay is conducted using Axion Biosystems 48 well microelectrode array (MEA) plates and Maestro recording system. Each well of the MEA plate contains a grid of 16 microelectrodes embedded in the culture surface. Electrically active cells, such as neurons, can be cultured over the electrodes, and electrical activity in these cells can be recorded extracellularly. The spontaneous firing of neurons is captured from each electrode on a microsecond timescale providing both temporally and spatially precise data. […] The CCTE_Shafer_MEA_acute assay uses primary cultures of rat cortical neurons. As these cultures mature over time, neural networks develop functional activity and form cohesive networks in which electrical activity can be highly coordinated. Baseline 40-minute recordings are made on days post-plating 13 or 15, followed by a secondary 40-minute recording after chemical exposure.CCTE_Shafer_MEA_acute_interburst_interval_mean is a component of the CCTE_Shafer_MEA_acute assay. It measures the average time between the start of consecutive single-electrode bursts (temporally-clustered groups of action potential firing) during a recording in a microelectrode array (MEA) using Axion Biosystems Maestro 768 channel amplifier with the AxIS adaptive spike detector. The recordings before and after chemical treatment are used to calculate a percent change in the mean inter-burst interval in each well.Data from the assay component CCTE_Shafer_MEA_acute_interburst_interval_mean was analyzed into 1 assay endpoint. This assay endpoint, CCTE_Shafer_MEA_acute_interburst_interval_mean, was analyzed in the negative analysis fitting direction relative to DMSO as the negative control and baseline of activity. Using a type of functional reporter, gain or loss-of-signal activity can be used to understand electrical activity.
Spontaneous activity in the cortical cultures was recorded using an Axion Biosystems Maestro 768 channel amplifier and Axion Integrated Studios (AxIS) v1.8 (or later) software. The amplifier recorded from all channels simultaneously (gain = 1200 x; sampling rate = 12.5 kHz/channel): raw signals were filtered with a Butterworth band-pass filter (300-5000 Hz), which filters out slower local field potentials leaving only fast potentials, i.e., "spikes", arising from extracellular currents associated with action potentials (Pine 2006; Wheeler and Nam 2011). On-line spike detection of filtered signals was conducted with the AxIS adaptive spike detector, using a threshold of 8x the root mean squared (rms) noise on each channel. Any electrodes with rms noise levels greater than 5 uV were grounded (e.g., no data were recorded). Once grounded, an electrode was grounded for the duration of the experiment. All recordings were conducted at 37 C. Wells were deemed usable if on the day of the exposure >/= 10 electrodes were active (defined as >/= 5 spikes/min). On DIV 13 or 15, a minimum of three wells from one cortical culture preparation were treated with each compound (0.03-40 uM). Prior to recording baseline activity, each mwMEA plate was placed in the Maestro at 37 C and allowed to sit for 20 min while firing rates stabilized. Baseline activity (40 min) was recorded before the addition of each compound. An additional 40 min of spontaneous activity was recorded in the presence of each compound. Changes in network parameters relative to baseline were assessed following compound treatment.
For `CCC1(c2ccccc2)C(=O)N=C(O)NC1=O` (stereo unspecified), the compound was classed as inactive.
Consider `CC(Cl)(Cl)C(=O)O`, for which the compound was classed as inactive.
For the compound `ClC1=C(Cl)C2(Cl)C3C(Cl)C(Cl)CC3C1(Cl)C2(Cl)Cl` (stereo unspecified), the compound was called inactive.
As for `Nc1ccc2ccccc2c1`, the result was inactive.
Turning to `O=C(O)C1C(C(=O)O)C2(Cl)C(Cl)=C(Cl)C1(Cl)C2(Cl)Cl` (stereo unspecified), the compound was called inactive.
For the compound `CC(C)(C)c1ccccc1OP(=O)(Oc1ccccc1)Oc1ccccc1`, the call was inactive.
Same read-out and setting: then `ClC(Cl)(Cl)c1ccccc1`, with “inactive”; and `[N-]=[N+]=[N-]`, with “inactive”.
Take `c1ccc2c(c1)Nc1ccccc1S2`: the AC50 was 4.14 µM (active).
As for `CCOP(=S)(Oc1ccc([N+](=O)[O-])cc1)c1ccccc1` (stereo unspecified), the result was inactive.
Consider `CCCCC(CC)COP(=O)(Oc1ccccc1)Oc1ccccc1` (stereo unspecified), for which the result was inactive.
On to `COCCOCCO`, for which the call was inactive.
With `COP(=O)(CCC(=O)NCO)OC`, the compound was classed as inactive.
Consider `CCC(C)(C)c1ccc(O)cc1`, for which the AC50 was 0.0877 µM (active).
For `CCOc1ccc(C(C)(C)COCc2cccc(Oc3ccccc3)c2)cc1`, the AC50 was 23.1 µM (active).
For the compound `Cc1ccc(N)cc1N`, the compound was classed as inactive.
